Results filed as inconclusive are left out. The source made the active and inactive calls. Unless noted, calls come from the whole dose curve; as a rule, active = well fitted curve in the direction sought with a large enough effect in the repeat runs; inconclusive = weak or mixed curves; inactive = flat fitted curve, though single readings scatter. Positions of bridges follow the written chain, without caps; N, C: chain ends. Non-standard residues stand in square brackets, D forms with d. Residues, ends and D or L forms follow the SMILES beside them. *: point of attachment. X2 = CC[C@H](C)CCCCC(=O)*; Dab = NCC[C@H](N)C(=O)O

From PubChem BioAssay (Tox21) come the findings set out here.

The nature of test [1]: qHTS assay to test for compound auto fluorescence at 535 nm (green) in HEK293 cells (AID 720680).
A short description of test [2]: qHTS assay to test for compound auto fluorescence at 460 nm (blue) in HEK293 cell free culture (AID 720681). Summed up: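 Compounds were added to cell-free DMEM with 10% FBS and fluorescence read directly. The blue channel used 405 nm excitation and 460 nm emission, with triamterene as the reference fluorophore.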
Test [3] is described as follows: qHTS assay to test for compound auto fluorescence at 535 nm (green) in HEK293 cell free culture (AID 720682). Summed up:
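Cell-free medium (DMEM, 10% FBS) receives compound or DMSO by pintool. Plate read directly at Ex 485/Em 535 nm. Signal converted to fluorescein equivalency.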

Test [4] in a line: qHTS assay to test for compound auto fluorescence at 590 nm (red) in HEK293 cell free culture (AID 720683). Summed up: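 Cell-free wells of DMEM with 10% FBS received compound, and intrinsic fluorescence was read at excitation/emission 540/590 nm. Values expressed as equivalence to Rose Bengal sodium.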
Test [5] can be described thus: qHTS assay to test for compound auto fluorescence at 590 nm (red) in HepG2 cell free culture (AID 720684). Summed up:
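Auto fluorescence equivalency versus Rose Bengal sodium, red channel Ex/Em 540/590 nm; compounds in cell-free MEM/10% FBS; DMSO vehicle control.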

Test [6] is described as follows: qHTS assay to test for compound auto fluorescence at 460 nm (blue) in HepG2 cell free culture (AID 720685). Summed up:
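Cell-free plates of MEM plus 10% FBS received 23 nL compound or DMSO vehicle; blue-channel (405/460 nm) intensity scored against triamterene as reference fluorophore.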

The nature of test [7]: qHTS assay to test for compound auto fluorescence at 535 nm (green) in HepG2 cell free culture (AID 720686).
Test [8] is described as follows: qHTS assay to test for compound auto fluorescence at 460 nm (blue) in HepG2 cells (AID 720687). Summed up:
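HepG2 cells in MEM with 10% FBS, attached overnight at 37 C, were exposed to compound or DMSO for 1 hr at 37 C, 5% CO2. Blue fluorescence was read at 405/460 nm, with triamterene as reference fluorophore.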

Test [9] concerns the target Glucocorticoid receptor (Homo sapiens) (UniProt P04150). Nature of the test: qHTS assay to identify small molecule agonists of the glucocorticoid receptor (GR) signaling pathway (AID 720691; active = well fitted activation curve with a large enough effect in the signal ratio in the repeat runs, not every such curve was filed as active; the % refers to the signal ratio). As to conditions: GR-bla HeLa, beta-lactamase reporter ratio, 18 h; activation: at 62.4 µM (top of the series). Summed up:
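HeLa GR-bla reporter line; cells pre-incubated 4 h, compound in DMSO 18 h at 37 C; LiveBLAzer B/G FRET substrate 2 h RT; fluorescence intensity read-out.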

Test [10] shares this target. Nature of the test: qHTS assay to identify small molecule antagonists of the glucocorticoid receptor (GR) signaling pathway (AID 720692; active = well fitted inhibition curve with a large enough effect in the signal ratio in the repeat runs, not every such curve was filed as active; the % refers to the signal ratio; note: potency is the fitted concentration of half-maximal effect). Summed up:
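Read-out: beta-lactamase FRET substrate fluorescence, 2 h at room temperature, in HeLa cells stably carrying a GRE-driven bla reporter. Compounds were co-incubated with 5 nM dexamethasone agonist (final) for 18 h at 37 C.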

Sequence of Glucocorticoid receptor (Homo sapiens) (P04150 whole entry, looked up): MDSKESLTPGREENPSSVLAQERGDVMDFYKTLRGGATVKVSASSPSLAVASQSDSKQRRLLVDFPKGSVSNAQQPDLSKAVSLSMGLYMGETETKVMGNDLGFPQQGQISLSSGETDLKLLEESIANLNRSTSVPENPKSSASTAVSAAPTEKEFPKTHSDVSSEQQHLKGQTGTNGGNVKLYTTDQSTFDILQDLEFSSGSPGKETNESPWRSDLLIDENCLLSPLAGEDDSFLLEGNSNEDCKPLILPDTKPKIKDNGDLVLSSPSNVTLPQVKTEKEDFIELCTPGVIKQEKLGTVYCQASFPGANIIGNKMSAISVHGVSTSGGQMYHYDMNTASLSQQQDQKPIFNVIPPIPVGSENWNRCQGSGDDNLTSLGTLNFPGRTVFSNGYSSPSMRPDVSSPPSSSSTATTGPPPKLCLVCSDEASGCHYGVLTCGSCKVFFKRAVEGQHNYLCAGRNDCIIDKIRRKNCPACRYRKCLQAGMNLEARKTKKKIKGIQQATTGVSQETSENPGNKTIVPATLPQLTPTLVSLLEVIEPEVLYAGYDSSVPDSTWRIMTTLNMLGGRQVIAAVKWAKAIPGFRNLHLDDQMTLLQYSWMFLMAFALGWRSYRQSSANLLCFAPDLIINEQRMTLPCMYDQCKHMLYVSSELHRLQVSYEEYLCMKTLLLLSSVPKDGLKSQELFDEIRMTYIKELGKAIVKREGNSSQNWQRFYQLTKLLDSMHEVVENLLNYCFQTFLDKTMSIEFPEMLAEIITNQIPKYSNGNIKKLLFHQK

In the case of `CCCCC/C=C\CCC(=O)N[C@H]1[C@H](Oc2c3cc4cc2Oc2ccc(cc2Cl)[C@@H](O[C@@H]2O[C@H](CO)[C@@H](O)[C@H](O)[C@H]2NC(C)=O)[C@@H]2NC(=O)[C@H](NC(=O)[C@@H]4NC(=O)[C@H]4NC(=O)[C@@H](Cc5ccc(c(Cl)c5)O3)NC(=O)[C@H](N)c3ccc(O)c(c3)Oc3cc(O)cc4c3)c3ccc(O)c(c3)-c3c(O[C@H]4O[C@H](CO)[C@@H](O)[C@H](O)[C@@H]4O)cc(O)cc3[C@@H](C(=O)O)NC2=O)O[C@H](CO)[C@@H](O)[C@@H]1O`, the Potency entry in [1], in [2], in test [3], in test [4], in test [5] and in test [7] was “inactive” throughout. The Potency result in test [9] and in [10] was “inactive” in each case. Moreover, the compound was classed as inactive in test [6] and in [8].

Regarding `CNc1cc(OC)c(C(=O)N[C@H]2CCN(Cc3ccccc3)[C@H]2C)cc1Cl`, the Potency entry in test [1], in test [2], in test [3], in test [4], in test [5] and in test [7] was “inactive” throughout. Besides, the Potency result in test [9] and in test [10] was “inactive” in each case. Moreover, the compound was classed as inactive in test [6] and in test [8].

With `CC1(C)S[C@@H]2[C@H](NC(=O)C(C(=O)Oc3ccc4c(c3)CCC4)c3ccccc3)C(=O)N2[C@H]1C(=O)O` (stereo not given in full), the Potency result in test [1], in [2], in test [3], in test [4], in [5] and in test [7] was “inactive” in each case. For the same compound, the Potency entry in [9] and in test [10] was “inactive” in each case. Also, the compound was called inactive in test [6] and in test [8].

Regarding `c1ccc2cc(C3=NCCN3)ccc2c1`, the Potency result in test [1], in [2], in test [3], in [4], in test [5] and in test [7] was “inactive” each time. In addition, the Potency result in [9] and in [10] was “inactive” each time. In addition, the compound was classed as inactive in [6] and in [8].

Take `C=C[C@]1(C)C[C@@H](OC(=O)CO)[C@]2(C)[C@H](C)CC[C@]3(CCC(=O)[C@H]32)[C@@H](C)[C@@H]1O`: the Potency result in [1], in test [2], in test [3], in test [4], in test [5] and in test [7] was “inactive” in each case. Further, the Potency entry in [9] and in test [10] was “inactive” each time. Further, the compound was called inactive in [6] and in test [8].

As for `Cc1ncc(C[n+]2csc(CCOP(=O)(O)OP(=O)(O)O)c2C)c(N)n1`, the Potency result in [1], in test [2], in test [3], in test [4], in test [5] and in [7] was “inactive” each time. Besides, the Potency entry in test [9] and in test [10] was “inactive” each time. Also, the compound was called inactive in [6] and in test [8].

As for `CCCCCCCN(CC)CCCC(O)c1ccc(NS(C)(=O)=O)cc1` (stereo not given), the Potency result in test [1], in [2], in [3], in test [4], in test [5] and in test [7] was “inactive” throughout. Also, the Potency result in test [9] and in [10] was “inactive” in each case. In addition, the compound was classed as inactive in test [6] and in [8].

Regarding `C#C[C@]1(O)CC[C@H]2[C@@H]3CCC4=CC(=O)CC[C@@H]4[C@H]3C(=C)C[C@@]21CC`, the Potency entry in test [1], in [2], in test [3], in test [4], in [5] and in test [7] was “inactive” each time. Besides, the Potency entry in test [9] is “inactive”. Besides, the outcome in test [6] and in test [8] was inactive. The Potency in test [10] was 0.379 µM (active).

For `CO[C@H]1C[C@@H]2CC[C@@H](C)[C@@](O)(O2)C(=O)C(=O)N2CCCC[C@H]2C(=O)O[C@H]([C@H](C)C[C@@H]2CC[C@@H](OCCO)[C@H](OC)C2)CC(=O)[C@H](C)/C=C(\C)[C@@H](O)[C@@H](OC)C(=O)[C@H](C)C[C@H](C)/C=C/C=C/C=C/1C`, the Potency result in test [1], in test [2], in test [3], in [4], in [5] and in test [7] was “inactive” each time. Also, the Potency result in test [9] was “inactive”. In addition, the outcome in [6] and in [8] was inactive. In addition, the Potency in [10] was 7.56 µM (active).

For `COC(F)(F)C(Cl)Cl`, the Potency result in [1], in test [2], in test [3], in [4], in test [5] and in test [7] was “inactive” in each case. Also, the Potency result in [9] and in [10] was “inactive” throughout. The call in test [6] and in test [8] was inactive.

For `CN(C)CC/C=C1/c2ccccc2CSc2ccccc21`, the Potency entry in [1], in test [2], in [3], in [4], in [5] and in test [7] was “inactive” in each case. The Potency entry in test [9] and in test [10] was “inactive” each time. Moreover, the result in test [6] and in [8] was inactive.

Regarding `CCOC(=O)CN[C@@H](C(=O)N1CC[C@H]1C(=O)NCc1ccc(/C(N)=N/O)cc1)C1CCCCC1`, the Potency entry in [1], in [2], in [3], in [4], in [5] and in test [7] was “inactive” throughout. For the same compound, the Potency entry in [9] and in [10] was “inactive” in each case. For the same compound, the compound was classed as inactive in [6] and in test [8].

For the compound `CC[C@H](CC[C@@H](C)[C@H]1CC[C@H]2[C@@H]3CC=C4C[C@@H](O)CC[C@]4(C)[C@H]3CC[C@]12C)C(C)C`, the Potency result in test [1], in test [2], in test [3], in test [4], in test [5] and in [7] was “inactive” in each case. The Potency entry in test [9] and in test [10] was “inactive” in each case. The compound was classed as inactive in test [6] and in [8].

On to `CCCCC(=O)O[C@H]1CC[C@H]2[C@@H]3CCc4cc(O)ccc4[C@H]3CC[C@]12C`, for which the Potency result in test [1], in [2], in [3], in test [4], in test [5] and in [7] was “inactive” each time. In addition, the Potency entry in test [9] is “inactive”. The compound was classed as inactive in test [6] and in test [8]. The Potency in test [10] was 9.52 µM (active).

On to `CC(=O)Oc1cccc(C(=O)O)c1OC(C)=O`, for which the Potency entry in [1], in test [2], in [3], in test [4], in test [5] and in test [7] was “inactive” throughout. The Potency entry in test [9] and in test [10] was “inactive” in each case. Further, the compound was classed as inactive in test [6] and in [8].

With `CC(=O)OC[C@H]1O[C@@H](O[C@H]2[C@H](O)[C@@H](OC(=O)c3ccccc3C(=O)O)[C@H](O)O[C@@H]2COC(C)=O)[C@H](O)[C@@H](OC(=O)c2ccccc2C(=O)O)[C@@H]1O`, the Potency entry in test [1], in test [2], in test [3], in test [4], in [5] and in [7] was “inactive” in each case. In addition, the Potency result in test [9] and in [10] was “inactive” each time. Further, the outcome in test [6] and in test [8] was inactive.

Take `CO[C@H]1C=CO[C@@]2(C)Oc3c(C)c(O)c4c(O)c(c(/C=N/N5CCN(C6CCCC6)CC5)c(O)c4c3C2=O)NC(=O)/C(C)=C\C=C[C@H](C)[C@H](O)[C@@H](C)[C@@H](O)[C@@H](C)[C@H](OC(C)=O)[C@@H]1C`: the Potency entry in [1], in test [2], in test [3], in [4], in test [5] and in test [7] was “inactive” each time. Further, in [9], the Potency entry was “inactive”. For the same compound, the compound was classed as inactive in [6] and in [8]. Further, the Potency in test [10] was 21.3 µM (active).

As for `CC[C@H](C)CCCCC(=O)N[C@@H](CCN)C(=O)N[C@H](C(=O)N[C@@H](CCN)C(=O)N[C@H]1CCNC(=O)[C@@H]([C@H](C)O)NC(=O)[C@H](CCN)NC(=O)[C@H](CCN)NC(=O)[C@H](CC(C)C)NC(=O)[C@@H](CC(C)C)NC(=O)[C@H](CCN)NC1=O)[C@@H](C)O` (X2-[Dab]T[Dab][Dab][Dab][dL]L[Dab][Dab][dT]; lactam 4-C), the Potency entry in test [1], in [2], in test [3], in test [4], in test [5] and in [7] was “inactive” each time. Besides, the Potency entry in [9] and in [10] was “inactive” in each case. In addition, the outcome in [6] and in test [8] was inactive.

In the case of `CCOC(=O)c1c[nH]c2cc(OCC(C)C)c(OCC(C)C)cc2c1=O`, the Potency entry in test [1], in test [2], in test [3], in test [4], in test [5] and in test [7] was “inactive” each time. Also, the Potency result in [9] and in test [10] was “inactive” throughout. Moreover, the result in test [6] and in test [8] was inactive.

For `COc1ccc(C[C@@H](C)NC[C@H](O)c2ccc(O)c(NC=O)c2)cc1`, the Potency result in test [1], in test [2], in test [3], in [4], in test [5] and in [7] was “inactive” throughout. The Potency entry in test [9] and in test [10] was “inactive” throughout. Also, the result in test [6] and in [8] was inactive.
